The sample as a whole holds a higher share of hits than the screen did.
VCAM1 TNFa pot – potentiators of TNFa-induced VCAM1 expression, primary screen, imaging, HUVEC, TNFa stimulus, immunofluorescence | HUVEC TNFa-stimulated VCAM-1 immunofluorescence, high-content imaging; scaled per plate to unstimulated/TNFa-only wells | activation, % at 2 µM | 0.19% of 93,000 active;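 active means activation above the screen mean plus 3 SD, with well images confirming the hit on visual review, cut at about 28% in these data, passing the limit was not always enough; inconclusive means activation above that limit but images do not confirm it; inactive means activation not above that limit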;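 further: signal is the number of cytoplasmic VCAM-1 stained grains per positive cell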
VCAM1 pot conf – potentiators of TNFa-induced VCAM1 expression, confirmation, imaging, HUVEC, triplicate retest; activation, % at 2 µM; shares compounds with VCAM1 TNFa pot; 230 tested, under 10 active; HUVEC TNFa-stimulated VCAM-1 immunofluorescence imaging; AID 1034, 2008;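 active means activation above 30% in triplicate retests at 2 µM, then confirmed by visual review of the well images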;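 further: scaled per plate between unstimulated and TNFa-stimulated DMSO control wells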
Starred values were filed as active, the others as inactive; ? = inconclusive.

SMILES	VCAM1 TNFa pot	others
Cc1ccc(C)n1NC(=O)c1cccc(Cl)c1	-0.2
Cn1c(Cc2ccccc2)nnc1SCC(=O)Nc1ccc2c(c1)OCO2	1.6
O=C(O)c1[nH]nc2c1COc1ccccc1-2	-14.5
CC1CCCC(NC(=O)COC(=O)c2ccc3ccccc3n2)C1C (configuration not stated)	-28.4
O=C(CSc1cccc2cccnc12)OCC(=O)c1ccccc1	-9.0
Cc1cc(Cl)c(S(=O)(=O)Nc2ccc(Cl)cn2)cc1OCC(N)=O	29.0
Cc1nc2ccccc2n1CC(=O)NCc1ccccc1	-7.9
COc1ccc(NS(=O)(=O)c2cc(C)ccc2NC(=O)c2cc(C)oc2C)cc1	-44.4
CC(C)CNC(=S)NNC(=O)c1ccco1	-37.7
COc1ccccc1C(=O)Nc1ccc2c(c1)nc(CN1CCN(C(C)=O)CC1)n2C	-90.2
CCCCCC1CC(CC(C)C(=O)Nc2nncs2)C(=O)O1 (configuration not stated)	6.4
O=C(CSc1nnc(-c2ccccc2O)o1)N1CCc2ccccc2C1	32.1*	VCAM1 pot conf=-10.1
CCCCOC(=O)c1c(C)oc2ccc(NS(=O)(=O)c3ccc4c5c(cccc35)C(=O)N4)cc12	-2.9
CCC(=O)Nc1ccccc1C(=O)NC1CCCCC1	8.6
S=c1[nH]nc(COc2ccc3c(c2)OCO3)n1-c1ccccc1	-97.0
COc1cccc(NC(=O)c2ccn(C)n2)c1	-7.0
O=C(N/N=C/c1ccccc1Cl)c1cccc(F)c1	55.8*	VCAM1 pot conf=-11.9
COc1ccccc1CN(Cc1ccco1)S(=O)(=O)c1ccc(-n2cnnn2)c(OC)c1	43.0*	VCAM1 pot conf=-18.7
CCOc1ccc(-c2nnn(CC(=O)c3ccc4c(c3)OCCO4)n2)cc1	84.5*	VCAM1 pot conf=-19.9
Cc1cc(N(C)C)nc(SC(C)C)n1	1.3
COc1ccc2oc(=O)c(C(C)=O)cc2c1	1.7
COc1cc(OC)cc(C(=O)N2CCN(C(=O)c3ccc(OC)c(OC)c3)CC2)c1	-1.6
CCCCCCCC1CC(CSc2ncn[nH]2)OC1=O (configuration not stated)	88.9*	VCAM1 pot conf=-14.4
CC(C)NC1CS(=O)(=O)CC1O (configuration not stated)	-100.0
O=C(COc1ccc2ccccc2c1Br)Nn1cnnc1	-22.1
SMILES	VCAM1 TNFa pot	others
O=C1C=C(O)CC(c2ccc(Cl)c(Cl)c2)C1 (configuration not stated)	?	VCAM1 pot conf=-1.4
COc1ccc(C(C)(C)C)cc1S(=O)(=O)N1CCN(C)CC1	-92.6
CC(NCc1ccc2c(c1)OCO2)C(=O)NC1CCCc2ccccc21 (configuration not stated)	-97.3
Cc1ccc(-c2nnc(SCC(=O)CC(=O)Nc3ccccc3)n2C)cc1	4.7
O=c1cc(-c2ccccc2)nc2nc(CCc3ccccc3)[nH]n12	47.7*	VCAM1 pot conf=-9.7
O=C1CC(N2CCOCC2)C(=O)N1c1ccc2c(c1)OCO2 (configuration not stated)	10.7
CC(C(=O)NCC1CCCO1)N(C(=O)c1snc(C(N)=O)c1N)c1ccccc1 (configuration not stated)	40.1*	VCAM1 pot conf=-14.3
c1ccc(OCCOCCSc2ncccn2)cc1	-6.9
Cc1cc(NC(=O)CSc2nc3ccccc3c(=O)n2C2CCCC2)no1	-67.7
CCOc1ccccc1N(CC(=O)N1CCCCCC1)S(C)(=O)=O	2.3
CCOc1ccc(C(=O)C2CCN(CC(=O)Nc3ccccc3N3CCOCC3)CC2)cc1	-31.4
CC1=Nc2ccc(C)cc2N(Cc2ccccc2)C(=O)C1	-4.4
CCOC(=O)c1sc2nccc(N(C)C)c2c1N=CNOCc1c(F)cccc1Cl	-6.1
CCOc1cc2[nH]c(=S)n(CCCC(=O)NCc3ccco3)c(=O)c2cc1OCC	-1.9
O=C(CCCCCN1C(=O)c2ccccc2C1=O)Nc1nccs1	-50.1
c1ccc(-c2nnc(CSc3nncs3)o2)cc1	-93.2
CON1C(=O)CN(C(C)=O)C1c1ccc(Cl)cc1Cl (configuration not stated)	-4.4
CCOC1=NC(C(=O)O)c2ccccc2/C(=C(/C)Cl)N1 (configuration not stated)	-92.4
Cc1ccc(NC(=O)COC(=O)c2ccn(C)n2)cc1	?	VCAM1 pot conf=-17.7
COc1ccc(N2C(=O)CC(N3CCN(S(=O)(=O)c4c(F)cccc4F)CC3)C2=O)cc1OC (configuration not stated)	57.4*	VCAM1 pot conf=-14.9
Cc1cccc(/C(N)=N/OC(=O)c2ccco2)c1	2.5
CN(CC(=O)Nc1nc2ccccc2s1)S(=O)(=O)c1ccccc1	16.3
C=CCc1ccc(OCc2ccc(C(=O)OC)o2)c(OC)c1	-0.5
CCN(CC)S(=O)(=O)c1cc([N+](=O)[O-])ccc1NNC(=O)Nc1ccc(Cl)c(Cl)c1	-23.1
COCCNC(=O)CN(C(=O)CCC(=O)Nc1cc(C)on1)c1ccccc1C	4.1
SMILES	VCAM1 TNFa pot	others
O=C(NC(C(=O)c1ccccc1)n1ccc(=O)[nH]c1=O)c1ccccc1 (configuration not stated)	-27.2
c1ccc(-c2cc(N3CCCCCC3)n[nH]2)cc1	13.4
CCOc1ccc2ccccc2c1/C=N/n1cncn1	-88.5
CCN(CC)c1ccc(NC(=O)c2ccc(Br)o2)c(C)c1	8.0
CS(=O)(=O)N(CC(=O)N1CCN(c2ccccc2F)CC1)c1cc(C(F)(F)F)ccc1Cl	-3.4
CC(=O)c1ccc(NS(=O)(=O)c2ccc(CC(C)C)cc2)cc1	8.2
CCCn1c(SCC(=O)Nc2sc(C)c(C)c2C(=O)OCC)nc2c1c(=O)n(C)c(=O)n2C	31.0*	VCAM1 pot conf=-12.3
COc1cc(C2CC(=O)C=C(O)C2)cc(OC)c1OC (configuration not stated)	16.1
CC(C)(C)C(=O)COC(=O)CNC(=O)c1ccc(Oc2ccccc2)cc1	-0.7
O=C(NCC1CCCO1)C1CCC(=O)N1Cc1ccccc1Cl (configuration not stated)	5.6
CC(C)N(CCc1ccncc1)C(=O)Nc1ccc(Cl)c(Cl)c1	38.5*	VCAM1 pot conf=-2.8
COCCSc1nnc(NC(=O)CSCc2ccccc2)s1	19.6
CC(=O)c1ccc(NC(=O)C2CCC(C)NC2=O)cc1 (configuration not stated)	3.6
CC1=C(C(=O)Nc2cc(C)ccc2C)C(c2cccs2)NC(=S)N1 (configuration not stated)	51.6*	VCAM1 pot conf=-11.3
COC(=O)c1cccc(NC(=O)C2C3CCC(C3)C2C(=O)O)c1 (configuration not stated)	1.9
O=C(Oc1ccc(Cl)cc1N1C(=O)CCC1=O)c1ccco1	-9.3
CCCCNC(=O)CSc1nc2ccccc2c(=O)n1Cc1ccc2c(c1)OCO2	0.4
COc1ccc(-c2nc(-c3cccc(C)c3)no2)cc1OC	53.6*	VCAM1 pot conf=-17.3
COc1ccc2c(c1)c1c(n2C(C)=O)C(OC(C)=O)=NCC1	-5.6
Cn1c(=O)c2c(-c3ccccc3F)c3c(nc2n(C)c1=O)-c1ccccc1C3O (configuration not stated)	6.2
CCc1ccc(Nc2oc(C)cc(=O)c2C(C)=O)cc1	-6.6
CC1CC1C(=O)OCC(=O)NC(=O)NCc1ccco1 (configuration not stated)	-30.6
Cc1ccc(N(CC(=O)NCc2ccc3c(c2)OCO3)S(C)(=O)=O)cc1	7.6

Bioassay records as filed in PubChem BioAssay.
